Experiment in all cases: DAPPL (digital affinity profiling via proximity ligation, sequencing); 10 mM Tris-HCl pH 7.5, 50 mM NaCl, 1 mM DTT, 4% glycerol, room temperature, 30 min; GST-TFs on glutathione beads, 16-mer random dsDNA library, 0.1% formaldehyde crosslink after washing; high values mean tight binding
Assay [1] has as its target T1, FEV (Homo sapiens, UniProt Q99581 1-238).
T1 sequence: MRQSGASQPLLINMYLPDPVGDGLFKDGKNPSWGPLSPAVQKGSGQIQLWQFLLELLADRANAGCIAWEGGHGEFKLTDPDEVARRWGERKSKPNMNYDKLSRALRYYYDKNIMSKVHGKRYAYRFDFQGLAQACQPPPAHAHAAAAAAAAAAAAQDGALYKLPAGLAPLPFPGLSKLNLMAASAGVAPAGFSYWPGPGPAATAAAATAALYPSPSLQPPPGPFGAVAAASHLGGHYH
The conditions noted are these: protein: recombinant; tags: N-terminal GST; dsDNA, one strand shown. A digest of the protocol:
(§1)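 In yeast, human transcription factors were expressed with a GST fusion, then pulled down on glutathione beads and given DNA barcodes. Pooled with a tag-only sample, they were exposed to 200 nmole of a 16-mer random double-stranded DNA library (Tris/NaCl/DTT/glycerol buffer, room temperature, 30 min), washed, crosslinked with 0.1% formaldehyde, proximity-ligated using BsaI/T4 ligase for 1 h at 37 °C, PCR-amplified and read on an Illumina NextSeq500. Each hexamer's frequency of reads for a factor, divided by the matching frequency for the tag-only sample, gives the binding signal.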

Assay [2] deals with ETV5 (Homo sapiens, UniProt P41161 1-510). The conditions noted are these: protein: recombinant; tags: N-terminal GST; dsDNA, one strand shown. A digest of the protocol: as §1
ETV5, sequence (P41161 whole entry): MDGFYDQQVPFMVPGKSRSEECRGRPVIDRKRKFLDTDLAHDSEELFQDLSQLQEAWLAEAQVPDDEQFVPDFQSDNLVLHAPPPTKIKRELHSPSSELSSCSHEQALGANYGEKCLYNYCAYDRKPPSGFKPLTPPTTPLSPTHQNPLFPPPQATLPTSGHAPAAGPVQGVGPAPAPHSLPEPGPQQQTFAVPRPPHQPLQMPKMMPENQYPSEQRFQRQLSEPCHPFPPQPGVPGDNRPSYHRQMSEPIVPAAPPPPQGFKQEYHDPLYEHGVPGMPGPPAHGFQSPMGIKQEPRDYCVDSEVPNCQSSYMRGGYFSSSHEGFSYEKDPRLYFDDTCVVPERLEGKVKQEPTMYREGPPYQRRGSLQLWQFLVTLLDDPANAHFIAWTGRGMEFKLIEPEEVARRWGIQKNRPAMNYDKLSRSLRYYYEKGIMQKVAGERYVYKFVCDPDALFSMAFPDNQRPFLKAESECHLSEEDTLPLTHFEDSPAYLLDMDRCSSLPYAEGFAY
Assay [3] has as its target HSF1 (Homo sapiens, UniProt Q00613 1-529). The conditions noted are these: protein: recombinant; tags: N-terminal GST; chain copies: 3; dsDNA, one strand shown. Put shortly: as §1
Assay [4] has as its target T2, SPIC (Homo sapiens, UniProt Q8N5J4 1-248).
T2 sequence: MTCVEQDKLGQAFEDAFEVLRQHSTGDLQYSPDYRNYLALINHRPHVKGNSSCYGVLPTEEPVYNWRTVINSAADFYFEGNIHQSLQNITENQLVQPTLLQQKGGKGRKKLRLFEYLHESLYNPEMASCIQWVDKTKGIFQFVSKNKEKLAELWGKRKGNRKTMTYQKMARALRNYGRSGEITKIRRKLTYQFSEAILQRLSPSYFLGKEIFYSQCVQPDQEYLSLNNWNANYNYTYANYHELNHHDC
The conditions noted are these: protein: recombinant; tags: N-terminal GST; dsDNA, one strand shown. Put shortly: as §1

Assay [5] deals with ELF4 (Homo sapiens, UniProt Q99607 1-663). The conditions noted are these: protein: recombinant; tags: N-terminal GST; dsDNA, one strand shown. A digest of the protocol: as §1
ELF4, sequence (Q99607 whole entry): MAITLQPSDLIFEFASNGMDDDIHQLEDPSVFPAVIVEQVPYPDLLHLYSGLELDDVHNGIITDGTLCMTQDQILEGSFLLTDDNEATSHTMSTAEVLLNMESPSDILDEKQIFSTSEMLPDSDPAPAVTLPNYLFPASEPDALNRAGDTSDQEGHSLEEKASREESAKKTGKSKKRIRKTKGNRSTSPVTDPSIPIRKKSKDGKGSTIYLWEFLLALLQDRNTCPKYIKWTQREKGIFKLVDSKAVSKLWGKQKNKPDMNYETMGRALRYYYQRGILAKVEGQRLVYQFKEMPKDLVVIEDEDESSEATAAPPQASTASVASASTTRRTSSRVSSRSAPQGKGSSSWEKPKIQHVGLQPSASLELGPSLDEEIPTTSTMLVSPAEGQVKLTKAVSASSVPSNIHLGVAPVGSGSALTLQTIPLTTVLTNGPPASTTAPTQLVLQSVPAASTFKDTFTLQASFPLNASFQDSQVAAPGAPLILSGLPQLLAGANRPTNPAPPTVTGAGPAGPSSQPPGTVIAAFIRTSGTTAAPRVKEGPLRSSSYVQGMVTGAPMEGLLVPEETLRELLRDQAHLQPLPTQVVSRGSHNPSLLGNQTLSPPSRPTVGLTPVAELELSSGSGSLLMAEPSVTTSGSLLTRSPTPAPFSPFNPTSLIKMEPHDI
Assay [6] has as its target T3, ELK4 (Homo sapiens, UniProt P28324-2 1-405).
T3 sequence: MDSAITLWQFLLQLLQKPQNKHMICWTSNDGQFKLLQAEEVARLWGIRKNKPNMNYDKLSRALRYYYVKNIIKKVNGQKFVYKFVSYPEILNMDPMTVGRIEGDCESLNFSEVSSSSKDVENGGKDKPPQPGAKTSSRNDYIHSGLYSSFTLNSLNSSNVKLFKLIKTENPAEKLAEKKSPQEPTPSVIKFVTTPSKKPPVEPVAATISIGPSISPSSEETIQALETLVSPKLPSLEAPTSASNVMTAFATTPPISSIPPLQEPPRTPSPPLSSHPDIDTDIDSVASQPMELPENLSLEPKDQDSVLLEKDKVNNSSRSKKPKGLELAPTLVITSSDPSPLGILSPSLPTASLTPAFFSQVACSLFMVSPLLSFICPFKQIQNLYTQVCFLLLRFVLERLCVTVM
The conditions noted are these: protein: recombinant; tags: N-terminal GST; dsDNA, one strand shown. Put shortly:
as §1

The target of assay [7] is T4, ETV2 (Homo sapiens, UniProt O00321 1-342).
T4 sequence: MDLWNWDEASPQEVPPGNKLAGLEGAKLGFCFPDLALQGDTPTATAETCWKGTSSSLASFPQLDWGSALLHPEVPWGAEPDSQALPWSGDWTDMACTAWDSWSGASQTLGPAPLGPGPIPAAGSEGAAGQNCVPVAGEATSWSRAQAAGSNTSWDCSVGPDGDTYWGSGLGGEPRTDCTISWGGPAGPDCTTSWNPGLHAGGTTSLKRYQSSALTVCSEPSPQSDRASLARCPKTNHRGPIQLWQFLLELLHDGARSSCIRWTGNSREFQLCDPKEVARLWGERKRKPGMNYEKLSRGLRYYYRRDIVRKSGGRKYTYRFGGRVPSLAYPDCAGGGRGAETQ
The conditions noted are these: protein: recombinant; tags: N-terminal GST; dsDNA, one strand shown. A digest of the protocol: as §1

Assay [8] deals with T5, ELF3 (Homo sapiens, UniProt P78545 1-371).
T5 sequence: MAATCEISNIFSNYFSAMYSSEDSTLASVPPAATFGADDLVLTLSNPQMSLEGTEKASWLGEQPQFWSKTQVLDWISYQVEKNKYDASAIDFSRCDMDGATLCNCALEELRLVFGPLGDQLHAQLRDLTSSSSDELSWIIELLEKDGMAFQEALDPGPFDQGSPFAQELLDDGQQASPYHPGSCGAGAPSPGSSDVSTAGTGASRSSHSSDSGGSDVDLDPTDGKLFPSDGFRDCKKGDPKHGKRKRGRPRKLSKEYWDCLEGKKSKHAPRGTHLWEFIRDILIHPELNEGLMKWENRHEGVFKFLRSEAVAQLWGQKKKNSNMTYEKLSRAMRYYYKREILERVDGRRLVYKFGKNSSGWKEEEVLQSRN
The conditions noted are these: protein: recombinant; tags: N-terminal GST; dsDNA, one strand shown. A digest of the protocol: as §1

In assay [9] the target is CRX (Homo sapiens, UniProt O43186 1-299). The conditions noted are these: protein: recombinant; tags: N-terminal GST; dsDNA, one strand shown. Put shortly: as §1
CRX, sequence (O43186 whole entry): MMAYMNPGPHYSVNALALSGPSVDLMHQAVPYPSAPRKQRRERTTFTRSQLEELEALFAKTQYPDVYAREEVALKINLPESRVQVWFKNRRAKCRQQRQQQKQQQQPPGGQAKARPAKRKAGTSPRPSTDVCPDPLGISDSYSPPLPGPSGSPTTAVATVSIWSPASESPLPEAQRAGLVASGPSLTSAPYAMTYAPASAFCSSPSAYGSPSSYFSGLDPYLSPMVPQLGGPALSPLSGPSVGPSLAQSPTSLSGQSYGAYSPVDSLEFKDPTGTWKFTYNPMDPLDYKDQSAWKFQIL
Assay [10] concerns the target ETV1 (Homo sapiens, UniProt P50549 1-477). The conditions noted are these: protein: recombinant; tags: N-terminal GST; dsDNA, one strand shown. Put shortly:
as §1

In assay [11] the target is T6, ERF (Homo sapiens, UniProt P50548 1-548).
T6 sequence: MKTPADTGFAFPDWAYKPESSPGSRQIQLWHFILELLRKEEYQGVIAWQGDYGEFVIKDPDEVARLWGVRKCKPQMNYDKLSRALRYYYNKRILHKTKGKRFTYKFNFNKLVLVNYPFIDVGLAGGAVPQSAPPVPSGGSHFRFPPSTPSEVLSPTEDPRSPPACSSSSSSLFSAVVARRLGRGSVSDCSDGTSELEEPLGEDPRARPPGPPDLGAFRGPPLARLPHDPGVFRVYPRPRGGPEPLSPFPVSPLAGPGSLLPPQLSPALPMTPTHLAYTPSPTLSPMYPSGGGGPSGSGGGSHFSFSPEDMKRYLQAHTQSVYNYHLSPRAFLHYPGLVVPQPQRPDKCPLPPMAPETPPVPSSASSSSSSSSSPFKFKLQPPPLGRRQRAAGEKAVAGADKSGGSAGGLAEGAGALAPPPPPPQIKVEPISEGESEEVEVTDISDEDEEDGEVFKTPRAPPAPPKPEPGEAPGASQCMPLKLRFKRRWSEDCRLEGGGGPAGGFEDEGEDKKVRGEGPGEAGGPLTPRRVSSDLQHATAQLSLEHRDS
The conditions noted are these: protein: recombinant; tags: N-terminal GST; dsDNA, one strand shown. Put shortly: as §1

Assay [12] has as its target T7, ETV3L (Homo sapiens, UniProt Q6ZN32 1-361).
T7 sequence: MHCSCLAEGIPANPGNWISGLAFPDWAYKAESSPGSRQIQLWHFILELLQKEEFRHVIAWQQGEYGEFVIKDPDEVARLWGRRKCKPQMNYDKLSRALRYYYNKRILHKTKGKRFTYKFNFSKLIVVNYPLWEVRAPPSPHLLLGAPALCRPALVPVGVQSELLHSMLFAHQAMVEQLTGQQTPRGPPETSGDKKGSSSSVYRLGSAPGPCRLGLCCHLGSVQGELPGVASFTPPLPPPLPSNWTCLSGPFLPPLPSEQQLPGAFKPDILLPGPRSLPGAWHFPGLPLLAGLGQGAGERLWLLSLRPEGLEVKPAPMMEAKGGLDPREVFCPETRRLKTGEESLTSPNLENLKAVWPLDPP
The conditions noted are these: protein: recombinant; tags: N-terminal GST; dsDNA, one strand shown. A digest of the protocol: as §1

Assay [13] has as its target T8, ETS2 (Homo sapiens, UniProt P15036 1-469).
T8 sequence: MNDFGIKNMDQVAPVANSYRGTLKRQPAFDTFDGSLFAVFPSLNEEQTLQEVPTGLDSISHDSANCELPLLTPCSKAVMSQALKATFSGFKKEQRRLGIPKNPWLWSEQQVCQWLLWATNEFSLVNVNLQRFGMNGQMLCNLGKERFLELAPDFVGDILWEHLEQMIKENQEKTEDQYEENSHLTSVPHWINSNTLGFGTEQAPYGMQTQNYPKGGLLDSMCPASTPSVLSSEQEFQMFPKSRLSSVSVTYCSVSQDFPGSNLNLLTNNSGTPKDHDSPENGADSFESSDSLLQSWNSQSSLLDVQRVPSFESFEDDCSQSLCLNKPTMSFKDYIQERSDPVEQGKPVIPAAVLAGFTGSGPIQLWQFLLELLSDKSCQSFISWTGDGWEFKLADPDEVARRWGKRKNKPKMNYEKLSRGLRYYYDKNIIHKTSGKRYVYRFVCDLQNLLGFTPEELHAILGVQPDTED
The conditions noted are these: protein: recombinant; tags: N-terminal GST; dsDNA, one strand shown. A digest of the protocol: as §1

Assay [14] concerns the target T9, SPDEF (Homo sapiens, UniProt O95238 1-335).
T9 sequence: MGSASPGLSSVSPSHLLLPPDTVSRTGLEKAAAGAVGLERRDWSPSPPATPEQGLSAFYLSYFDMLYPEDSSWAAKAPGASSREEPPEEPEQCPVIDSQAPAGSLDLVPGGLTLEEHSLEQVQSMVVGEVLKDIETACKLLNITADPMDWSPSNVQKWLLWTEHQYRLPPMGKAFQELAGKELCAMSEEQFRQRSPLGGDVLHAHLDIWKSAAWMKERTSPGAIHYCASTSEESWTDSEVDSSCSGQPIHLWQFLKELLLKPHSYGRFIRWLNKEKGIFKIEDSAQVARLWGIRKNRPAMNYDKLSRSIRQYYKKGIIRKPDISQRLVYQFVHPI
The conditions noted are these: protein: recombinant; tags: N-terminal GST; dsDNA, one strand shown. Put shortly:
as §1

Assay [15] deals with T10, ETV7 (Homo sapiens, UniProt Q9Y603 1-341).
T10 sequence: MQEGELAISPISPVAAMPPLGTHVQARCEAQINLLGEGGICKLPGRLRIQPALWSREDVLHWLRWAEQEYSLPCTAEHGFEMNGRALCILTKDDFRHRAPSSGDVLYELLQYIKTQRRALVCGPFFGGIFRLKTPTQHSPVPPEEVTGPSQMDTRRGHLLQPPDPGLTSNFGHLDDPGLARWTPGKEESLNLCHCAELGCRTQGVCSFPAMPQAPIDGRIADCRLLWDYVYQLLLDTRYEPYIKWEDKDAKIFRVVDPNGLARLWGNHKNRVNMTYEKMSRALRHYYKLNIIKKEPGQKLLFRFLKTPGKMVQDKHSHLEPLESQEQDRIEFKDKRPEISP
The conditions noted are these: protein: recombinant; tags: N-terminal GST; dsDNA, one strand shown. Put shortly: as §1

Assay [16] addresses T11, ELF5 (Homo sapiens, UniProt Q9UKW6-2 1-255).
T11 sequence: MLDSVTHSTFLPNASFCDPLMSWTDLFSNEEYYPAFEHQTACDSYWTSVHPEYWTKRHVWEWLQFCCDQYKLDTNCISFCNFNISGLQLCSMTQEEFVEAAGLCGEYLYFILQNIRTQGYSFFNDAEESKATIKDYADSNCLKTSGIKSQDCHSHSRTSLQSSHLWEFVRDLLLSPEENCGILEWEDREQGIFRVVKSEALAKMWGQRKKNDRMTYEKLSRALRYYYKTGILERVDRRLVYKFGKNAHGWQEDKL
The conditions noted are these: protein: recombinant; tags: N-terminal GST; dsDNA, one strand shown. Put shortly: as §1

Assay [17] concerns the target T12, ETV3 (Homo sapiens, UniProt P41162-2 1-143).
T12 sequence: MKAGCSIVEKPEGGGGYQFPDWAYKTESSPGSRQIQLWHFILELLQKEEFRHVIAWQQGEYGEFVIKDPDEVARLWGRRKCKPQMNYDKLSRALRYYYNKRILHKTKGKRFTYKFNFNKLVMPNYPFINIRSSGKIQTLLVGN
The conditions noted are these: protein: recombinant; tags: N-terminal GST; dsDNA, one strand shown. Put shortly: as §1

In assay [18] the target is ETV6 (Homo sapiens, UniProt P41212 1-452). The conditions noted are these: protein: recombinant; tags: N-terminal GST; dsDNA, one strand shown. A digest of the protocol: as §1
ETV6, sequence (P41212 whole entry): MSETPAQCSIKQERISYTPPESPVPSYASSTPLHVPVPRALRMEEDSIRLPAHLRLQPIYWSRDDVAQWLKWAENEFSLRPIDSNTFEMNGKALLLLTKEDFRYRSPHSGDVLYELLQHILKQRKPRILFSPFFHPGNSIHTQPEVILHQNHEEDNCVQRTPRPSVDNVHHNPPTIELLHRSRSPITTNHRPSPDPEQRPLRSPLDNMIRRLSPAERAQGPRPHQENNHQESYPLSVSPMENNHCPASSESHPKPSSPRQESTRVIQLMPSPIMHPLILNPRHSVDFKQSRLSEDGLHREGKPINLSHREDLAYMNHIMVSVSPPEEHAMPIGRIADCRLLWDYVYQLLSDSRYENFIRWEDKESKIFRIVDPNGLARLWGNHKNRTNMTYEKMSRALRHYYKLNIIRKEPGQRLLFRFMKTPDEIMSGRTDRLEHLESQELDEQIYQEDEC

ETV1, sequence (P50549 whole entry): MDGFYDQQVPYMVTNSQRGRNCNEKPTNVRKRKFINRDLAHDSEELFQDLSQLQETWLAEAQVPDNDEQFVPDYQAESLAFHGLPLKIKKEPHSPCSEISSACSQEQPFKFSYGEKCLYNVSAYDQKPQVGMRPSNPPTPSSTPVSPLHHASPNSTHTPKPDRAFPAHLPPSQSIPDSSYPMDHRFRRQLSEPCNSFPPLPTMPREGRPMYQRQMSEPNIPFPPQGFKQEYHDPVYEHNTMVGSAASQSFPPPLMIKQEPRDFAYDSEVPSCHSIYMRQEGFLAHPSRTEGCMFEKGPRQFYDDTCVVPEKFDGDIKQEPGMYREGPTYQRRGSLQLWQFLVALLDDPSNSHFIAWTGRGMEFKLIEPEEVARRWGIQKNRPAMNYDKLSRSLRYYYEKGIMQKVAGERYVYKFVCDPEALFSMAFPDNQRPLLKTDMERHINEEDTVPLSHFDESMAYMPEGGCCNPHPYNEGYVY
HSF1, sequence (Q00613 whole entry): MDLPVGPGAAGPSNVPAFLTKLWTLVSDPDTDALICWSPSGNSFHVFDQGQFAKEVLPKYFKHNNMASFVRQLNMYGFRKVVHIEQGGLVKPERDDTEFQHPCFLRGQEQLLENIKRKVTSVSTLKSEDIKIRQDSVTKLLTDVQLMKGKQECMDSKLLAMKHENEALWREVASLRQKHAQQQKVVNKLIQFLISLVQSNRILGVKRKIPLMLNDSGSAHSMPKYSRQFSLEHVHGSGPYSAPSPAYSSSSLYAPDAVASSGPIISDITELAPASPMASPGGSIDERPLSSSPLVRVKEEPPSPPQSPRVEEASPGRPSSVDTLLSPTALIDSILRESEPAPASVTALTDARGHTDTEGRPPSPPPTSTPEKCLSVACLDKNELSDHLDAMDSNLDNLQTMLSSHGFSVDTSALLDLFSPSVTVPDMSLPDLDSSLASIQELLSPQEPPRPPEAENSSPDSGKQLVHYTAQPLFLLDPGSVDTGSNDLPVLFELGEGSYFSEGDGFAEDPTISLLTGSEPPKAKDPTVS

On to TCACGA, for which the binding signal in [1] is 1.05 fold enrichment (6-mer frequency, TF over GST control); in assay [2], 1.09 fold enrichment (6-mer frequency, TF over GST control); in [3] it was 1.37 fold enrichment (6-mer frequency, TF over GST control); in assay [4], 1.1 fold enrichment (6-mer frequency, TF over GST control); in assay [5] it was 1.27 fold enrichment (6-mer frequency, TF over GST control); in [6] it was 1.19 fold enrichment (6-mer frequency, TF over GST control). For the same sequence, the binding signal was 1.12 fold enrichment (6-mer frequency, TF over GST control) in assay [7]; 1.17 fold enrichment (6-mer frequency, TF over GST control) in assay [8]; 1.1 fold enrichment (6-mer frequency, TF over GST control) in [9]; 1.13 fold enrichment (6-mer frequency, TF over GST control) in assay [10]; 1.14 fold enrichment (6-mer frequency, TF over GST control) in assay [11]; 1.04 fold enrichment (6-mer frequency, TF over GST control) in assay [12]. Further, the binding signal is 1.13 fold enrichment (6-mer frequency, TF over GST control) in [13]; 1.17 fold enrichment (6-mer frequency, TF over GST control) in assay [14]; 1.16 fold enrichment (6-mer frequency, TF over GST control) in assay [15]; 1.03 fold enrichment (6-mer frequency, TF over GST control) in [16]; 1.14 fold enrichment (6-mer frequency, TF over GST control) in [17]; 1.16 fold enrichment (6-mer frequency, TF over GST control) in assay [18].

Values taken from article PMC7862700, “An all-to-all approach to the identification of sequence-specific readers for epigenetic DNA modifications on cytosine”.
